Measurements taken from paper PMC5540273 (PLoS ONE, 2017).

What was measured:
Conditions in all cases: concentration: 1 μM, replicates: in singlicate; n = 1
ERBB2 = system: ERBB2
ERBB3 = system: ERBB3
ERBB4 = system: ERBB4
ERK1 = system: T1, ERK1
T1 construct: gene MAPK3

ERK2 = system: T2, ERK2
T2 construct: gene MAPK1

ERK3 = system: T3, ERK3
T3 construct: gene MAPK6

ERK4 = system: T4, ERK4
T4 construct: gene MAPK4

ERK5 = system: T5, ERK5
T5 construct: gene MAPK7

ERK8 = system: T6, ERK8
T6 construct: gene MAPK15

ERN1 = system: ERN1
FAK = system: T7, FAK
T7 construct: gene PTK2

FER = system: FER
FES = system: FES
FGFR1 = system: FGFR1
FGFR2 = system: FGFR2
FGFR3 = system: FGFR3
FGFR4 = system: FGFR4
FGR = system: FGR
FLT1 = system: FLT1
FLT3-autoinhibited = system: FLT3-autoinhibited
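Further: KINOMEscan kinase panel screen.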

SMILES: Cc1c(O)cccc1Nc1ccnc2ccc(C(F)(F)F)cc12.Cl [GW466413]
- %Inh (ERBB2): 35%
- %Inh (ERBB3): 17%
- %Inh (ERBB4): 0%
- %Inh (ERK1): 0%
- %Inh (ERK2): 0%
- %Inh (ERK3): 0%
- %Inh (ERK4): 0%
- %Inh (ERK5): 0%
- %Inh (ERK8): 8%
- %Inh (ERN1): 0%
- %Inh (FAK): 0%
- %Inh (FER): 15%
- %Inh (FES): 0%
- %Inh (FGFR1): 0%
- %Inh (FGFR2): 0%
- %Inh (FGFR3): 0%
- %Inh (FGFR4): 0%
- %Inh (FGR): 58%
- %Inh (FLT1): 28%
- %Inh (FLT3-autoinhibited): 0%

SMILES: Cc1cccc(-c2cc(Nc3ccncc3)c3ccccc3n2)n1 [GSK223675]
- %Inh (ERBB2): 0%
- %Inh (ERBB3): 0%
- %Inh (ERBB4): 26%
- %Inh (ERK1): 0%
- %Inh (ERK2): 0%
- %Inh (ERK3): 0%
- %Inh (ERK4): 25%
- %Inh (ERK5): 0%
- %Inh (ERK8): 0%
- %Inh (ERN1): 13%
- %Inh (FAK): 0%
- %Inh (FER): 0%
- %Inh (FES): 0%
- %Inh (FGFR1): 0%
- %Inh (FGFR2): 0%
- %Inh (FGFR3): 12%
- %Inh (FGFR4): 0%
- %Inh (FGR): 7%
- %Inh (FLT1): 13%
- %Inh (FLT3-autoinhibited): 7%

SMILES: CCn1c(-c2ccccn2)nc2cnccc21 [SB-736398]
- %Inh (ERBB2): 26%
- %Inh (ERBB3): 14%
- %Inh (ERBB4): 0%
- %Inh (ERK1): 11%
- %Inh (ERK2): 0%
- %Inh (ERK3): 14%
- %Inh (ERK4): 6%
- %Inh (ERK5): 5%
- %Inh (ERK8): 37%
- %Inh (ERN1): 0%
- %Inh (FAK): 0%
- %Inh (FER): 2%
- %Inh (FES): 30%
- %Inh (FGFR1): 1%
- %Inh (FGFR2): 48%
- %Inh (FGFR3): 77%
- %Inh (FGFR4): 1%
- %Inh (FGR): 41%
- %Inh (FLT1): 21%
- %Inh (FLT3-autoinhibited): 0%

SMILES: COC(=O)c1c(-c2ccccc2)c2cc(C(=O)O)ccc2c(=O)n1Cc1ccccc1
- %Inh (ERBB2): 0%
- %Inh (ERBB3): 0%
- %Inh (ERBB4): 2%
- %Inh (ERK1): 0%
- %Inh (ERK2): 16%
- %Inh (ERK3): 0%
- %Inh (ERK4): 0%
- %Inh (ERK5): 0%
- %Inh (ERK8): 0%
- %Inh (ERN1): 0%
- %Inh (FAK): 0%
- %Inh (FER): 0%
- %Inh (FES): 0%
- %Inh (FGFR1): 0%
- %Inh (FGFR2): 3%
- %Inh (FGFR3): 0%
- %Inh (FGFR4): 0%
- %Inh (FGR): 0%
- %Inh (FLT1): 7%
- %Inh (FLT3-autoinhibited): 3%

SMILES: Fc1cc(Cl)ccc1Nc1ccnc2cc(I)ccc12 [GW551191]
- %Inh (ERBB2): 32%
- %Inh (ERBB3): 31%
- %Inh (ERBB4): 30%
- %Inh (ERK1): 0%
- %Inh (ERK2): 0%
- %Inh (ERK3): 5%
- %Inh (ERK4): 24%
- %Inh (ERK5): 0%
- %Inh (ERK8): 0%
- %Inh (ERN1): 2%
- %Inh (FAK): 0%
- %Inh (FER): 0%
- %Inh (FES): 0%
- %Inh (FGFR1): 8%
- %Inh (FGFR2): 18%
- %Inh (FGFR3): 0%
- %Inh (FGFR4): 5%
- %Inh (FGR): 30%
- %Inh (FLT1): 30%
- %Inh (FLT3-autoinhibited): 0%

SMILES: CC1=C(C(=O)Nc2cc3cn[nH]c3cc2F)C(c2ccc(C(F)(F)F)cc2)CC(=O)N1 (stereo not shown) [GSK429286]
- %Inh (ERBB2): 9%
- %Inh (ERBB3): 0%
- %Inh (ERBB4): 63%
- %Inh (ERK1): 8%
- %Inh (ERK2): 0%
- %Inh (ERK3): 14%
- %Inh (ERK4): 10%
- %Inh (ERK5): 0%
- %Inh (ERK8): 0%
- %Inh (ERN1): 2%
- %Inh (FAK): 0%
- %Inh (FER): 4%
- %Inh (FES): 0%
- %Inh (FGFR1): 0%
- %Inh (FGFR2): 3%
- %Inh (FGFR3): 17%
- %Inh (FGFR4): 8%
- %Inh (FGR): 24%
- %Inh (FLT1): 17%
- %Inh (FLT3-autoinhibited): 0%

SMILES: Cn1ccc2ncnc(Oc3ccc(Nc4nc5ccccc5[nH]4)cc3)c21
- %Inh (ERBB2): 3%
- %Inh (ERBB3): 0%
- %Inh (ERBB4): 0%
- %Inh (ERK1): 0%
- %Inh (ERK2): 2%
- %Inh (ERK3): 0%
- %Inh (ERK4): 0%
- %Inh (ERK5): 0%
- %Inh (ERK8): 0%
- %Inh (ERN1): 0%
- %Inh (FAK): 0%
- %Inh (FER): 0%
- %Inh (FES): 0%
- %Inh (FGFR1): 3%
- %Inh (FGFR2): 0%
- %Inh (FGFR3): 0%
- %Inh (FGFR4): 0%
- %Inh (FGR): 9%
- %Inh (FLT1): 0%
- %Inh (FLT3-autoinhibited): 0%

SMILES: Cc1nnc(-c2ccc3occ(-c4ccc(S(C)=O)cc4)c3c2)[nH]1 (stereo not shown)
- %Inh (ERBB2): 16%
- %Inh (ERBB3): 6%
- %Inh (ERBB4): 5%
- %Inh (ERK1): 0%
- %Inh (ERK2): 8%
- %Inh (ERK3): 13%
- %Inh (ERK4): 0%
- %Inh (ERK5): 0%
- %Inh (ERK8): 0%
- %Inh (ERN1): 35%
- %Inh (FAK): 0%
- %Inh (FER): 0%
- %Inh (FES): 14%
- %Inh (FGFR1): 0%
- %Inh (FGFR2): 0%
- %Inh (FGFR3): 0%
- %Inh (FGFR4): 3%
- %Inh (FGR): 19%
- %Inh (FLT1): 0%
- %Inh (FLT3-autoinhibited): 31%

SMILES: Cc1ccc(NC(=O)Nc2cc(C(C)(C)C)nn2-c2ccccc2)cc1 [GSK1014915]
- %Inh (ERBB2): 36%
- %Inh (ERBB3): 10%
- %Inh (ERBB4): 0%
- %Inh (ERK1): 0%
- %Inh (ERK2): 0%
- %Inh (ERK3): 7%
- %Inh (ERK4): 26%
- %Inh (ERK5): 0%
- %Inh (ERK8): 52%
- %Inh (ERN1): 0%
- %Inh (FAK): 0%
- %Inh (FER): 20%
- %Inh (FES): 0%
- %Inh (FGFR1): 6%
- %Inh (FGFR2): 25%
- %Inh (FGFR3): 16%
- %Inh (FGFR4): 15%
- %Inh (FGR): 18%
- %Inh (FLT1): 33%
- %Inh (FLT3-autoinhibited): 38%

SMILES: COc1ccc(Nc2nccc(NCCNC(=O)Nc3ccccc3F)n2)cc1 [GSK1379901]
- %Inh (ERBB2): 0%
- %Inh (ERBB3): 0%
- %Inh (ERBB4): 45%
- %Inh (ERK1): 0%
- %Inh (ERK2): 0%
- %Inh (ERK3): 9%
- %Inh (ERK4): 32%
- %Inh (ERK5): 0%
- %Inh (ERK8): 0%
- %Inh (ERN1): 0%
- %Inh (FAK): 0%
- %Inh (FER): 35%
- %Inh (FES): 26%
- %Inh (FGFR1): 0%
- %Inh (FGFR2): 44%
- %Inh (FGFR3): 6%
- %Inh (FGFR4): 10%
- %Inh (FGR): 36%
- %Inh (FLT1): 32%
- %Inh (FLT3-autoinhibited): 0%

SMILES: Cc1c(Cn2ccn3c(=O)cc(N4CCOCC4)nc23)cccc1C(F)(F)F [GSK2289044]
- %Inh (ERBB2): 0%
- %Inh (ERBB3): 0%
- %Inh (ERBB4): 0%
- %Inh (ERK1): 0%
- %Inh (ERK2): 0%
- %Inh (ERK3): 0%
- %Inh (ERK4): 0%
- %Inh (ERK5): 0%
- %Inh (ERK8): 0%
- %Inh (ERN1): 3%
- %Inh (FAK): 0%
- %Inh (FER): 7%
- %Inh (FES): 23%
- %Inh (FGFR1): 0%
- %Inh (FGFR2): 19%
- %Inh (FGFR3): 28%
- %Inh (FGFR4): 5%
- %Inh (FGR): 14%
- %Inh (FLT1): 0%
- %Inh (FLT3-autoinhibited): 0%
